Results filed as inconclusive are left out. Activity calls are given as the source filed them. The call rests on the fitted dose curve; in most records, active means well fitted inhibition curve with a large enough effect; inconclusive means small, poorly fitted or top-dose-only effect; inactive means flat fitted curve, though single readings scatter.
These molecules were tested against Calcium and integrin-binding protein 1 (Homo sapiens) (UniProt Q99828) (assay: Primary qHTS for Identification of Calcium Integrin Binding Protein 1 (CIB1) Competitor (AID 1508620;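 further: GST tagged CIB1 binding a fluorescein labelled alphaIIb integrin peptide tracer; top concentration of the series differs between compounds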)). Conditions: CIB1-GST / FITC-alphaIIb peptide fluorescence polarization; series mostly up to 57.7 µM; activity change, negative = inhibition: at the top concentration.
Text: Assay Provider: Ulhas P. Naik, PhD Sidney Kimmel Medical College Thomas Jefferson University, Philadelphia, PA Primary function of platelets is to maintain hemostasis. At the site of vascular injury, platelets adhere to adhesive proteins such as collagen and von Willebrand factor. Adherent platelets are activated and generate soluble platelet agonists such as thrombin, ADP and thromboxane A2. Following exposure of circulating platelets to these agonists, results in platelet shape change, granule secretion and activation of platelet integrin alphaIIb-beta3. Ligand binding to activated integrin alphaIIb-beta3 triggers outside-in signaling, leading to platelet aggregation, stabilization of platelet plug, and clot retraction. Upon atherosclerotic plaque rupture also causes platelet plug formation, which underlies a number of cardiovascular diseases such as myocardial infraction and stroke. A number of anti-platelet drugs such as aspirin, clopidogrel, prasugrel, vorapaxar, and eptifibatide are currently available to prevent the thrombotic complications. However, these anti-platelet agents have several limitations including inherent variability in individual responses, developing resistance, and serious bleeding side effects. For these reasons they are not suitable for long-term protection. Based on the experiences with current anti-platelet drugs, it appears that the most useful therapeutic approach is to intersect the secondary responses such as integrin outside-in signaling or recruitment of platelets by TxA2 and secreted ADP. Compounds, which can largely preserve the primary hemostatic function of platelets but inhibit secondary response will be most desired therapeutic agents for treatment of cardiovascular disease. CIB1 is a calcium integrin binding protein, which specifically interact with the alphaIIb subunit of integrin alphaIIb-beta3. Binding of CIB1 to alphaIIb regulates the outside-in signaling in platelets, which is needed for thrombus stabilization and thrombus growth. […] Therefore, we propose that discovery of a small molecule that can prevent the association of CIB1 and alphaIIb-beta3 will be a potential anti-platelet agent that can block the thrombus formation without undue effect on hemostasis. Reference: [1] Naik MU, Nigam A, Manrai P, et al. CIB1 deficiency results in impaired thrombosis: the potential role of CIB1 in outside-in signaling through integrin alpha IIb beta 3. J Thromb Haemost.
PROTOCOL TABLES SEQUENCE No. (1, 2, 3, etc.); […] (e.g., Cells, Incubation, Reagent, etc.); VALUE and DESCRIPTION. 1; Reagent; 3 uL; Protein or buffer (4/3x) 2; Compound; 46 nL; Control inhibitor / compound library 3; Time; 15 min; Room temperature incubation 4; Reagent; 1 uL; Fluorescent labeled peptide (4x) 5; Time; 1000 rpm; Centrifuge 6; Time; 15 min; Room temperature incubation 7; Detection; Ex 480/ Em 540; ViewLux Fluorescence Read NOTES (numbers refer to sequence above) 1; Protein Mixture: C1B1-GST (final concentrations of 1 uM). […] 3; Room temperature incubation. 4; Fluorescent Labeled Peptide: FITC-aIIb (final concentration of 100 nM). Sequence of alphaIIb peptide: Acetyl-[…]-FITC (purity is 95.83%). 5; Centrifuge 1000 rpm (164 g) for 15 seconds. 6; Room temperature incubation. 7; ViewLux Fluorescent Polization Read: excitation = 480(20) / emission = 540(25) S and P; FITC Dichroic mirror.
On the % scale 0 is the no-effect control and ±100 the full control effect.

Sequence of Calcium and integrin-binding protein 1 (Homo sapiens) (Q99828 whole entry, looked up): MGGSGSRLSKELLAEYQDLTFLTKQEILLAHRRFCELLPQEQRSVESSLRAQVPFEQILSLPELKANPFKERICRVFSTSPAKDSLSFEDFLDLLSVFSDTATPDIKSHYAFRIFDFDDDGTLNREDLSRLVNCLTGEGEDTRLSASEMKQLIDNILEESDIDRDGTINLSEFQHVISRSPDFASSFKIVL

Row | SMILES | activity change, negative = inhibition
1 | C=C(C(=O)O)[C@H]1C[C@]2(C)C(=O)CC[C@]23O[C@H]1C[C@@H]3C | -0.293% [at 114 µM] (inactive)
2 | COc1cc(C2Oc3c(OC)cc(/C=C/C(=O)OC4CC(O)(C(=O)O)CC(O)C4O)cc3C2CO)ccc1O (stereo not given) | -2.04% (inactive)
3 | CCC(C)C(N)C(=O)NCCN1CCOCC1 (stereo not given) | 4.14% [at 114 µM] (inactive)
4 | COC(=O)c1cc(OC)cc(OC)c1C(=O)c1c(OC)cc2c(c1O)C1CCC(O)C(C)(O2)O1 (stereo not given) | -5.22% (inactive)
5 | Cc1ccc(Nc2nnc(-c3ccc([N+](=O)[O-])cc3)o2)cc1Cl | 2.53% [at 114 µM] (inactive)
6 | OC[C@H]1O[C@@H](OCc2ccccc2)[C@H](O[C@@H]2OC[C@@H](O)[C@H](O)[C@H]2O)[C@@H](O)[C@@H]1O | -0.502% (inactive)
7 | Fc1ccccc1-c1nc2ccn(Cc3ccc(-c4ccc(C(F)(F)F)cc4C(F)(F)F)nn3)cc-2n1 | 3.43% [at 114 µM] (inactive)
8 | CC(C)=CC1C[C@](C)(O)[C@@H]2[C@H]3CCC4[C@@]5(C)CC[C@H](O[C@@H]6OC[C@H](O)[C@H](O[C@@H]7O[C@H](CO[C@@H]8O[C@H](CO)[C@@H](O)[C@H](O)[C@H]8O)[C@@H](O)[C@H](O)[C@H]7O)[C@H]6O[C@@H]6O[C@@H](C)[C@H](O)[C@@H](O)[C@H]6O)C(C)(C)[C@@H]5CC[C@@]4(C)[C@@]34CO[C@@]2(C4)O1 (stereo not given in full) | -2.27% [at 30.2 µM] (inactive)
9 | CN(C)CC(c1ccc(O)cc1)C1(O)CCCCC1 (stereo not given) | 6.99% [at 114 µM] (inactive)
10 | CC(=O)c1c(C)cccc1O[C@@H]1O[C@H](CO)[C@@H](O)[C@H](O)[C@H]1O | -1.77% (inactive)
11 | COc1cnc(-n2cnc(C)n2)c2[nH]cc(C(=O)C(=O)N3CCN(C(=O)c4ccccc4)CC3)c12 | -13.1% [at 114 µM] (inactive)
12 | CC1OC(O[C@@H]2[C@@H](O)[C@H](OC(=O)[C@]34CCC(C)(C)C[C@H]3C3=CCC5[C@@]6(C)CC[C@H](O[C@@H]7O[C@H](C(=O)O)[C@@H](O)[C@H](O[C@@H]8OC[C@@H](O)[C@H](O)[C@H]8O)[C@H]7O[C@@H]7O[C@H](CO)[C@H](O)[C@H](O)[C@H]7O)[C@@](C)(C=O)C6CC[C@@]5(C)[C@]3(C)C[C@H]4O)O[C@H](C)[C@@H]2OC2OC(C)C(OC3OCC(O)C(O)C3O)C(O)C2O)C(O)C(O)C1O (stereo not given in full) | 3.33% [at 12.4 µM] (inactive)
13 | CCC1OC(=O)C(C)CC(C)C(=O)/C(C)=C/C(C)C(=O)/C=C/C1(C)O (stereo not given) | -1.88% (inactive)
14 | CCC/C=C1\OC(=O)C2=C1CCC(O)C2O (stereo not given) | 3.59% [at 114 µM] (inactive)
15 | Cc1oc2nc3c(c(NC(=O)CN4CCCC4=O)c2c1C)CCCC3 | 6.84% [at 114 µM] (inactive)
16 | COc1cc(O)c2c(c1Cl)CC(C)OC2=O (stereo not given) | 1.35% [at 114 µM] (inactive)
17 | CC1C2=CC(=O)OC2(O)CC2C1C(OC(=O)c1ccccc1)C(OC(=O)c1ccccc1)C1(O)C2(C)CCC(O)C1(C)C(=O)O (stereo not given) | -2.61% [at 30.2 µM] (inactive)
18 | CC12CC(O)C(O)C=C1c1cc(O)cc(O)c1C(=O)O2 (stereo not given) | -8.25% [at 114 µM] (inactive)
19 | CCC(C)/C=C(C)/C=C/C(=O)C1CCC(O)C(C)(O)C1=O (stereo not given) | -3.84% [at 114 µM] (inactive)
20 | C=C(C)[C@@H]1CC[C@]2(C(=O)O)CC[C@]3(C)[C@H](CCC4[C@@]5(C)CCC(=O)C(C)(C)C5C(O)C[C@]43C)C12 (stereo not given in full) | -0.62% (inactive)

Row | SMILES | activity change, negative = inhibition
21 | NC(=O)[C@@H]1CC[C@H](c2ccc(OCc3ccccc3F)cc2)N1 | 1.93% [at 114 µM] (inactive)
22 | COc1cc(C(CO)C(OC2OC(CO)C(O)C(O)C2O)c2ccc(O)c(OC)c2)ccc1O (stereo not given) | -0.284% (inactive)
23 | CC1(C)OC(=O)C=C[C@@]2(C)C1CC(=O)[C@]1(C)C2CC[C@@]2(C)[C@H](c3ccoc3)OC(=O)[C@H]3O[C@]321 (stereo not given in full) | -3.45% (inactive)
24 | CCN=C1N[C@@H]2[C@@H](O)[C@H](O)[C@@H](CO)O[C@@H]2S1 | 1.53% [at 114 µM] (inactive)
25 | N#CN1CCC[C@@H](n2nc(-c3ccc(Oc4ccc(F)cc4F)cc3)c(C(N)=O)c2N)C1 | -0.122% [at 114 µM] (inactive)
26 | CC(=O)NC1CC(=O)C23C(=O)NC(Cc4c[nH]c5ccccc45)C2C(C)=C(C)C(O)C3/C=C/CC(C)/C=C(/C)C(O)C1O (stereo not given) | 2.14% [at 30.2 µM] (inactive)
27 | C=C1C(OC(C)=O)[C@@]23CCC4[C@](C)(C(=O)O)CCC[C@@]4(C)[C@]2(O)CC[C@H]1C3 (stereo not given in full) | 4.41% (inactive)
28 | CC1(C(=O)O)CCCC2(C)C3CCC4CC3(CCC12)CC4(O)CO (stereo not given) | 4.1% (inactive)
29 | COc1c2cc(c(O)c1OC)CCCCC(O)CCc1ccc(O)c-2c1 (stereo not given) | -8.66% (inactive)
30 | C[C@@H]1C[C@H]2OC(=O)[C@@]3(C)CCC[C@](C)(C23)[C@@]1(O)CCC1=CC(=O)OC1O (stereo not given in full) | -2.87% (inactive)
31 | COC(=O)[C@]1(C)CCC[C@@]2(C)C(=O)CC[C@H]3C(=O)C=C(CC[C@@H]21)C3O (stereo not given in full) | -8.21% (inactive)
32 | O=C(O)Cc1cn([C@@H]2O[C@H](CO)[C@@H](O)[C@H](O)[C@H]2O[C@@H]2O[C@H](CO)[C@@H](O)[C@H](O)[C@H]2O)c2ccccc12 | 0.513% (inactive)
33 | CC(C)C1CCC(CO)=CC1/C=C(\CO)C(=O)OCC1(O)CCC(C(C)C)C2C=C(C(=O)O)COC(=O)C21 (stereo not given) | 1.89% (inactive)
34 | CC1=C(CO)CC(C(C)C2CCC3C4CC=C5CC(OC6OC(COC7OC(CO)C(O)C(O)C7O)C(O)C(O)C6O)CC(O)C5(C)C4CCC23C)OC1=O (stereo not given) | -1.01% [at 30.2 µM] (inactive)
35 | CC1CC(O)/C=C/C(O)/C=C\C(=O)O1 (stereo not given) | 3.7% [at 228 µM] (inactive)
36 | CC1CC(=O)[C@]2(O)C(C(=O)OCCc3ccc(O)c(O)c3)=CO[C@@H](O[C@@H]3O[C@H](CO)[C@@H](O)[C@H](O)[C@H]3O)[C@H]12 (stereo not given in full) | 4.99% (inactive)
37 | COc1ccc2c(c1)N1C(=O)C[C@@]34C=CC[N@+]5([O-])CC[C@H]2[C@H](CC3)[C@@]145 | -6.34% (inactive)
38 | COc1cc(/C=C/C(=O)OC[C@H]2O[C@@H](OC3CC(C)=C(C(=O)O)C(C)(C)C3)[C@H](O)[C@@H](O)[C@@H]2O)cc(OC)c1O (stereo not given in full) | 1.28% (inactive)
39 | OCC1OC(Oc2cc(O)cc(/C=C/c3ccc(OC4OC(CO)C(O)C(O)C4O)cc3O)c2)C(O)C(O)C1O (stereo not given) | 4.7% (inactive)
40 | COC(=O)C(CC1(O)c2ccccc2N2C(=O)C(C)(C)N(O)C21)n1cnc2ccccc2c1=O (stereo not given) | -2.34% (inactive)
